Each structure is given as a SMILES string. Inconclusive results are not listed. A number with no mark means an inactive call. Calls of active or inactive are those of the source. Calls come from the whole dose curve; as a rule, active = well fitted curve in the direction sought with a large enough effect; inconclusive = small, poorly fitted or top-dose-only effect, or another doubt; inactive = no such curve, though single readings can be large; an effect the other way counts as inactive or inconclusive. Residues, ends and D or L forms follow the SMILES beside them. *: point of attachment. Cbz = O=C(OCc1ccccc1)*

In one assay the test system is MCC-13. Briefly: qHTS assay to identify novel small-molecules to repurpose for Merkel cell carcinoma treatment (AID 1296009). Note: nearly all actives have a fitted effect of over 60% in size. Note: potency is the fitted concentration of half-maximal effect. The following applies: MCC and control cell lines, CellTiter-Glo viability, 72 h; series mostly up to 46 µM. The gist of the method:
(§1)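 Cell viability, measured as CellTiter-Glo luminescence, was normalized between DMSO and no-cell wells. The cells had been exposed to 8- or 11-point compound dilutions for 72 hr at 37 degree celsius.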
Background: Quantitative high-throughput screening tests each substance at several concentrations.

In the next assay the test system is MCC-26. The assay is described as above. The following applies: MCC and control cell lines, CellTiter-Glo viability, 72 h; series mostly up to 46 µM. An outline of the steps: as §1
In general terms: ATP-based viability assays read luminescence as a measure of living cells.

In another assay the test system is MKL-1. The assay is described as above. The following applies: MCC and control cell lines, CellTiter-Glo viability, 72 h; series mostly up to 46 µM. An outline of the steps:
as §1

The subject of a further assay is MKL-2. The assay is described as above. The note with it: MCC and control cell lines, CellTiter-Glo viability, 72 h; series mostly up to 46 µM. The gist of the method:
as §1

The test system of another assay is WaGa. The assay is described as above. The following applies: MCC and control cell lines, CellTiter-Glo viability, 72 h; series mostly up to 46 µM. An outline of the steps: as §1
In the next assay the test system is UISO. Described as above. The note with it: MCC and control cell lines, CellTiter-Glo viability, 72 h; series mostly up to 46 µM. The gist of the method:
as §1

In another assay the test system is CASKI. The assay is described as follows: Primary qHTS to identify gynecologic anti-cancer compounds using libraries of approved drugs and bioactive compounds (AID 1345084). Note: nearly all actives have a fitted effect of over 55% in size. Note: potency is the fitted concentration of half-maximal effect. The following applies: Gynecologic cancer cell panel viability, ATPlite luminescence, 48 h; series mostly up to 57.5 µM. An outline of the steps: (§2)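 Cells, 1,000 per well, plated 16 h, then exposed 48 h at 37 C to compounds. Viability by ATPlite luminescence after 15 min at room temperature.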

For a further assay, the system named is PA-1. Described as above. The note with it: Gynecologic cancer cell panel viability, ATPlite luminescence, 48 h; series mostly up to 57.5 µM. An outline of the steps: as §2
For a further assay, the system named is SKOV3. Described as above. The following applies: Gynecologic cancer cell panel viability, ATPlite luminescence, 48 h; series mostly up to 57.5 µM. An outline of the steps:
as §2

In a further assay the test system is C33A. The assay is described as above. The note with it: Gynecologic cancer cell panel viability, ATPlite luminescence, 48 h; series mostly up to 57.5 µM. The gist of the method: as §2
The test system of another assay is Es-2. Described as above. The note with it: Gynecologic cancer cell panel viability, ATPlite luminescence, 48 h; series mostly up to 57.5 µM. An outline of the steps:
as §2

The next assay deals with HeLa. Described as above. The note with it: Gynecologic cancer cell panel viability, ATPlite luminescence, 48 h; series mostly up to 57.5 µM. The gist of the method: as §2
The next assay concerns Hek293T. The assay is described as above. The note with it: Gynecologic cancer cell panel viability, ATPlite luminescence, 48 h, control line for the selectivity index; series mostly up to 57.5 µM. The gist of the method:
as §2

Another assay relates to OV90. The description is as above. The note with it: Gynecologic cancer cell panel viability, ATPlite luminescence, 48 h; series mostly up to 57.5 µM. An outline of the steps:
as §2

The next assay concerns Tov-21-G. The assay is described as above. The note with it: Gynecologic cancer cell panel viability, ATPlite luminescence, 48 h; series mostly up to 57.5 µM. An outline of the steps:
as §2

The test system of the next assay is Tov112D. Described as above. The following applies: Gynecologic cancer cell panel viability, ATPlite luminescence, 48 h; series mostly up to 57.5 µM. The gist of the method: as §2
Assay [1] is described as follows: qHTS assay to identify inhibitors of the type 1 interferon - major histocompatibility complex class I in skeletal muscle: Counter screen cell viability and HiBit confirmation (AID 1347412). Note: nearly all actives have a fitted effect of over 60% in size. Note: potency is the fitted concentration of half-maximal effect. The note with it: iHSKM muscle cells + IFN-b, HiBiT or CellTiter-Glo, 24 h; Potency: HiBiT; Viability, at 45.9 µM (top of the series). An outline of the steps:
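After 24 h with human IFN-beta (4 ng/ml) and compound titrations (top 46 uM final, 1:3, 12 points), HLA-B HiBit myoblasts were lysed for either Nano-Glo HiBiT luminescence or CellTiter Glo viability on paired plates.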

The nature of assay [2]: Drug repurposing screens with cells derived from glioblastoma tumor samples (AID 1345199). Note: nearly all actives have a fitted effect of over 40% in size. The note with it: GBM patient neurospheres viability, ATP luminescence, 48 h; Potency: tumour line A; series mostly up to 46.1 µM. An outline of the steps:
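Primary testing used CD133+ neurospheres from four GBM patients, seven concentrations, 48 h exposure and ATP-based viability; confirmation added three slower-growing patient lines.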

The subject of a further assay is JEG-3. Briefly: Primary qHTS to identify gynecologic anti-cancer compounds using libraries of approved drugs and bioactive compounds (AID 1345084). Note: nearly all actives have a fitted effect of over 55% in size. Note: potency is the fitted concentration of half-maximal effect. The following applies: Gynecologic cancer cell panel viability, ATPlite luminescence, 48 h; series mostly up to 57.5 µM. The gist of the method:
as §2

The subject of a further assay is NIH3T3. The assay is described as follows: qHTS assay to identify novel small-molecules to repurpose for Merkel cell carcinoma treatment (AID 1296009). Note: nearly all actives have a fitted effect of over 60% in size. Note: potency is the fitted concentration of half-maximal effect. The following applies: MCC and control cell lines, CellTiter-Glo viability, 72 h; at 44.8 µM (top of the series) unless noted. An outline of the steps: as §1
% is set by controls: 0 for no effect and ±100 for the full control effect.

As for `CCc1cc(C(C)=NOCc2ccc(C3CCCCC3)c(C(F)(F)F)c2)ccc1CN1CC(C(=O)O)C1`, the Potency result in the assay with MCC-13, with MCC-26, with MKL-1 and in the assay with WaGa was “inactive” in each case. Moreover, in the assay with MKL-2, the Potency is 6.62 µM (active).

Consider `Nc1ccc(C(=O)Nc2cccc(-c3nc(N4CCOCC4)c4oc5ncccc5c4n3)c2)cn1`, for which the Potency result in the assay on MCC-13, in the assay with MCC-26, in the assay on MKL-1, with MKL-2 and in the assay with UISO was “inactive” throughout. Also, the Potency in the assay on CASKI is 14.1 µM (active); in the assay with PA-1, 3.16 µM (active); in the assay on SKOV3 it was 15.8 µM (active).

As for `CC(Cc1ccc(O)c(O)c1)(NN)C(=O)O` (stereo unspecified), the Potency entry in the assay with MCC-13, with MCC-26, with MKL-1, in the assay with UISO and in the assay with WaGa was “inactive” in each case.

As for `CC(=O)OC[C@@H]1O[C@@H](n2ccc(=O)[nH]c2=O)[C@H](OC(C)=O)[C@H]1OC(C)=O`, the Potency result with MCC-13, in the assay on MCC-26, in the assay on MKL-1, with UISO and in the assay with WaGa was “inactive” throughout.

Regarding `N#Cc1c(C2CCNCC2)cc(-c2c(O)cccc2OCC2CC2)nc1N`, the Potency entry in the assay on MCC-13, with MCC-26, in the assay on MKL-1, in the assay on C33A, in the assay on Es-2 and in the assay on HeLa was “inactive” each time. Moreover, the Potency entry (with Hek293T; in the assay with OV90; in the assay with Tov112D; in assay [1]) was “inactive” throughout. Also, the Potency in the assay on Tov-21-G was 14.1 µM (active).

`CC(C)C[C@@H](C=O)NC(=O)[C@H](CC(C)C)NC(=O)[C@H](CC(C)C)NC(=O)OCc1ccccc1` (Cbz-Leu-Leu-Leu-aldehyde): the Potency in the assay with MCC-13 is 2.64 µM (active); with MCC-26, 2.35 µM (active); in the assay with MKL-1, 0.935 µM (active); in the assay on MKL-2, 0.743 µM (active); in the assay on UISO, 1.18 µM (active); in the assay with WaGa it was 0.935 µM (active). The Potency in assay [1] was 6.25 µM (active).

On to `COC1=C(OC)C(=O)C(CC=C(C)CCC=C(C)CCC=C(C)CCC=C(C)CCC=C(C)CCC=C(C)CCC=C(C)CCC=C(C)CCC=C(C)CCC=C(C)C)=C(C)C1=O`, for which the Potency entry in the assay on MCC-13, with MCC-26, in the assay on MKL-1, in the assay with MKL-2, with UISO and with WaGa was “inactive” throughout. Further, the Potency entry in [2] is “inactive”.

On to `CCOC(=O)[C@@H](N)Cc1ccc(-c2cc(O[C@H](c3ccc(Cl)cc3-n3ccc(C)n3)C(F)(F)F)nc(N)n2)cc1`, for which the Potency result in the assay on MCC-13, with MCC-26, in the assay with MKL-1, with UISO, in the assay with WaGa and in the assay on C33A was “inactive” throughout. Further, the Potency result in the assay with CASKI, in the assay on Es-2, with HeLa, with Hek293T, in the assay with JEG-3 and with OV90 was “inactive” throughout. Besides, the Potency result in the assay on PA-1, in the assay on SKOV3, with Tov-21-G and in the assay with Tov112D was “inactive” each time. The Potency in [1] was 19.8 µM (active).

In the case of `CC(C)C[C@H](NC(=O)CNC(=O)c1cc(Cl)ccc1Cl)B1OC(=O)CC(CC(=O)O)(C(=O)O)O1` (stereo partly specified), the Potency was 1.18 µM (active) in the assay on MCC-13; 0.59 µM (active) in the assay on MCC-26; 0.743 µM (active) with MKL-1; 0.187 µM (active) in the assay on MKL-2; 0.209 µM (active) in the assay on WaGa.

As to `COc1cc(C)c(C=CC(C)=CC=CC(C)=CC(=O)O)c(C)c1C`, the Potency entry in the assay on MCC-13, in the assay with MCC-26, with MKL-1, in the assay on UISO and in the assay on WaGa was “inactive” each time.

For `CCN(CC)CCCCNc1ncc2c(n1)N(C)C(=O)N(c1c(Cl)c(OC)cc(OC)c1Cl)C2`, the Potency result in the assay on MCC-13, in the assay on MCC-26, with MKL-1 and in the assay on WaGa was “inactive” each time.

For `CCCCCCCCCCCC(CC1OC(=O)C1CCCCCC)OC(=O)C(CC(C)C)NC=O` (stereo unspecified), the Potency result with MCC-13, with MCC-26, in the assay with MKL-1, in the assay on UISO and with WaGa was “inactive” in each case.

Regarding `O=C1c2c(O)cccc2[C@@H]([C@@H]2O[C@H](CO)[C@@H](O)[C@H](O)[C@H]2O)c2cc(CO)cc(O)c21`, the Potency result in the assay with MCC-13, in the assay with MCC-26, with MKL-1, in the assay with MKL-2, with UISO and in the assay on WaGa was “inactive” each time. Moreover, the Potency entry in assay [2] was “inactive”.

As for `CC(C=CC=C(C)C=CC1=C(C)CCCC1(C)C)=CC=CC=C(C)C=CC=C(C)C=CC1=C(C)CCCC1(C)C`, the Potency result in the assay with MCC-13, with MCC-26, in the assay with MKL-1 and with UISO was “inactive” in each case.

For the compound `O=C(O)CCCCC(CCSCc1ccccc1)SCc1ccccc1` (stereo unspecified), the Potency result in the assay with MCC-13, with MCC-26, in the assay on MKL-1 and in the assay on UISO was “inactive” in each case. Besides, the Potency in the assay with WaGa is 13.2 µM (active).

For the compound `CC(C)(C)[C@H](NC(=O)c1ccc(N)c(Cl)c1)C(=O)N1CCC[C@@H]1C(=O)N[C@H](C#N)CC(=O)O`, the activity change, negative = cytotoxicity in the assay on MCC-13 was 7.54% [at 4.84 µM]; with MCC-26, -4.4% [at 4.84 µM]; in the assay with MKL-1, 0.918% [at 4.84 µM]; in the assay on UISO, 4.89% [at 4.84 µM]; in the assay with WaGa, -0.0966% [at 4.84 µM]. Further, in the assay with NIH3T3, the outcome was “inactive [at 4.96 µM]”.

In the case of `COc1ccc([C@@H]2CNC(=O)C2)cc1OC1CCCC1`, the Potency entry in the assay with MCC-13, in the assay on MCC-26 and in the assay with MKL-1 was “inactive” throughout. Besides, the result with NIH3T3 was inactive.

Take `Cc1onc(-c2ccccc2)c1C(=O)N[C@@H]1C(=O)N2[C@@H](C(=O)O)C(C)(C)S[C@@H]12`: the Potency result (in the assay with MCC-13; with MCC-26; in the assay on MKL-1; with UISO; in the assay with WaGa; in [2]) was “inactive” throughout.

Take `CN1C(C(=O)Nc2ccccn2)=C(O)c2sc(Cl)cc2S1(=O)=O`: the Potency result with MCC-13, in the assay with MCC-26, in the assay with MKL-1, in the assay on UISO and in the assay with WaGa was “inactive” each time.

As to `COc1ccc2cc([S+]([O-])Cc3ncc(C)c(OC)c3C)nc2c1`, the Potency result in the assay on MCC-13, in the assay on MCC-26, in the assay with MKL-1 and in the assay on WaGa was “inactive” each time.

Consider `Cc1cnc(Nc2ccc(N3CCN(C)CC3)cc2)nc1Nc1cccc(S(=O)(=O)NC(C)(C)C)c1`, for which the Potency with MCC-13 was 16.6 µM (active); with MCC-26, 8.33 µM (active); in the assay with MKL-1 it was 10.5 µM (active); in the assay on MKL-2, 10.5 µM (active); in the assay on WaGa, 11.8 µM (active); in [1], 2.79 µM (active).

Values taken from PubChem BioAssay (NCATS).
